Screens as filed in PubChem BioAssay.
HT1080 IDH1KD tx: HT-1080 IDH1 knockdown cell toxicity (counter line); HT-1080 IDH1 knockdown viability, ATP luminescence, 48 h; Potency, µM (series often up to 46.1 µM), for the others: top-dose activity, negative = toxicity, actives largely listed as cytotoxic; hit rate 2% among 360,000; AID 686971;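 note: 0% = DMSO wells and -100% = cell-free medium wells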
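Using the IDH1-knockdown HT-1080 line run in the same batch and compound series as the NT line, viability after 48 h at 37 °C was determined by CellTiter-Glo luminescence and expressed as % activity.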
KB-V1 MDR tox: kills drug-selected multidrug resistant KB-V1 cells; KB-V1 MDR cells viability, CellTiter-Glo, 72 h; Potency, µM (doses to about 46.1 µM), usual class: cytotoxic; hit rate 3.4% among 400,000; AID 1347076; note: nearly all actives have a fitted effect of over 60% in size
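KB-V1 cells (P-gp-expressing MDR subline of KB-3-1) in phenol-red-free DMEM with 10% FBS were exposed to library compounds over a concentration series for 72 h at 37 degrees C. Viability read by CellTiter-Glo luminescence; concentration-effect curves fitted after normalization.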
DT40 TDP1 CPT: growth inhibition of DT40 Tdp1-/-;hTDP1 cells with camptothecin (screen for TDP1 inhibitors) | chicken DT40 Tdp1-/-;hTDP1 cells + 20 nM CPT, ATP luminescence, 48 h | hit rate 12% among 420,000 | Potency, µM (doses to about 46.2 µM), without a hit: top-dose activity change, negative = growth inhibition, most hits filed as inhibitors; note: nearly all actives have a fitted effect of over 55% in size
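Chicken DT40 Tdp1-/- cells complemented with human TDP1, 400 cells/well, exposed to compounds plus 20 nM camptothecin for at least 48 h at 37 C; viability read as ATP content by CellTiter-Glo luminescence.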
KB-3-1 cytotox: kills parental KB-3-1 adenocarcinoma cells. KB-3-1 viability, CellTiter-Glo ATP luminescence, 72 h. Potency, µM (series often up to 46.1 µM), actives largely listed as cytotoxic. hit rate 1.4% among 400,000. AID 1347075; note: nearly all actives have a fitted effect of over 60% in size
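Viability of parental KB-3-1 cells, measured by CellTiter-Glo luminescence, followed a 72 h incubation at 37 °C with pinned compounds in phenol-red-free DMEM containing 10% FBS.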
DT40 TDP1 no CPT: qHTS for Inhibitors of human tyrosyl-DNA phosphodiesterase 1 (TDP1): qHTS in cells in absence of CPT; DT40 Tdp1-/- hTDP1 cells, no CPT, ATP luminescence, 48 h; Potency, µM (highest dose often 46.2 µM), without a hit: at the top dose activity change, negative = growth inhibition, most hits filed as inhibitors; hit rate 15% among 420,000; note: nearly all actives have a fitted effect of over 55% in size
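Chicken DT40 Tdp1-/- cells stably complemented with human TDP1 were seeded at 400 cells/well with DMSO in place of 20 nM camptothecin. After compound pinning, cells grew at least 48 hr at 37 °C; viability read by CellTiter-Glo luminescence.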
HT1080-NT tox: kills 2HG-producing HT-1080-NT fibrosarcoma cells; HT-1080-NT fibrosarcoma viability, CellTiter-Glo ATP luminescence, 48 h; Potency, µM (titrated, usually from 46.1 µM), for the others: top-dose activity, negative = less viability, most hits filed as cytotoxic; hit rate 1.6% among 360,000;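 note: NT is the 2HG producing partner of a matched IDH1 knockdown line; 0% = DMSO-treated cells and -100% = media-only wells without cells; nearly all actives have a fitted effect of over 55% in size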
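HT-1080-NT; 750 cells/well; 5% FBS RPMI; 48 h compound, 37 degrees C; CellTiter-Glo luminescence; curve fitting and curve-class assignment.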
The depositor's hits bear a star; i = inactive; ? = inconclusive; nt = no result given; [ ] = dose if it differs, or a comment. A selection: hits, their analogues and other compounds. The true share with any hit is near 19%. Calls come from the whole dose curve; as a rule, active = well fitted curve in the direction sought with a large enough effect; inconclusive = small, poorly fitted or top-dose-only effect, or another doubt; inactive = no such curve, though single readings can be large; an effect the other way counts as inactive or inconclusive. Unless noted, % is set by controls: 0 for no effect and ±100 for the full control effect; potency is the fitted concentration of half-maximal effect.

SMILES	HT1080 IDH1KD tx	KB-V1 MDR tox	DT40 TDP1 CPT	KB-3-1 cytotox	DT40 TDP1 no CPT	HT1080-NT tox
Cc1ccc(SC2=C(N(C)C)C(=O)c3ccccc3C2=O)cc1	?	i	4.6µM*	?	5.2µM*	?
Cc1csc(=O)n1CCC(=O)OC(C)C(=O)NCc1ccccc1 (stereo not given)	0%	i	0%	i	2%	0%
COc1ccc(NC(=O)CCS(=O)(=O)c2ccccc2Cl)cc1S(=O)(=O)Nc1ccc(Cl)cc1	?	?	?	i	16µM*	?
COc1ccc(-c2cc(C(F)(F)F)nc(SCCC(=O)N3CCCC3)n2)cc1	4%	i	?	i	?	13%
Cc1csc(NC(=O)c2ccncc2)n1	-14%	i	-14%	i	8%	-11%
CN1CCN(c2nc(-c3ccccn3)nc3ccccc23)CC1	7.9µM*	23µM*	?	i	?	7.9µM*
CCCn1c(=N)c(S(=O)(=O)c2ccc(F)cc2)cc2c(=O)n3cccc(C)c3nc21	5%	i	?	i	-28%	20%
Cc1cc(C(=O)COC(=O)c2ccc[nH]c2=O)c(C)n1-c1ccc(F)cc1	13%	18µM*	-4%	i	?	-2%
COc1ccc(S(=O)(=O)N2CCCN(CC(=O)Nc3ccccc3F)CC2)cc1	-5%	9.2µM*	-28%	i	?	15%
CCN(CC)S(=O)(=O)c1cc(NS(=O)(=O)c2ccccc2)ccc1C	-1%	i	16µM*	i	-28%	0%
O=C(NCCc1ccncc1)c1cnn(-c2ncc3c(n2)-c2ccccc2CCC3)c1C1CC1	nt	nt	12%[9.04 µM]	nt	?	nt
Cc1cccc(NC(=O)C2CCCN(S(=O)(=O)c3cccc4cccnc34)C2)c1 (stereo not given)	-3%	i	18µM*	i	23µM*	-10%
CCN1CCc2nc3ccccc3c(C(=O)Nc3ccc(C#N)cc3)c2C1	3%	i	?	i	?	-3%
CC(=O)SC1CC(=O)N(c2ccc(C(C)(C)C)cc2)C1=O (stereo not given)	?	?	3.3µM*	i	8.2µM*	3%
Cc1c(NC(=O)Nc2cccs2)cccc1[N+](=O)[O-]	-1%	i	?	i	?	0%
O=[N+]([O-])/C(C(Cl)=C(Cl)Cl)=C(/Sc1ccccc1)N1CCCCC1	2%	i	?	i	13µM*	-1%
Cc1noc(C)c1C(=O)N1CCC[C@@]2(CCN(Cc3nccs3)C2)C1	nt	nt	-3%	nt	-14%	nt
OC(c1ccc(F)c(F)c1)c1ncc(-c2cccc(C(F)(F)F)c2)[nH]1 (stereo not given)	?	i	?	i	16µM*	?
COc1ccc(C(=O)OC(C)C(=O)Nc2cc(C(F)(F)F)ccc2Cl)c(OC)c1OC (stereo not given)	-22%	?	5.8µM*	i	16µM*	-8%
O=C(NCc1cccc(Cl)c1)c1cnn2c1NC(c1ccco1)CC2C(F)(F)F (stereo not given)	?	i	18µM*	i	16µM*	-23%
COc1ccc(CC(=O)n2[nH]c(=O)cc(C)c2=O)cc1OC	-3%	i	?	i	18µM*	0%
Cc1ccc(N2C(=O)[C@@H]3C(C(=O)C(c4ccccc4)c4ccccc4)=NN[C@@H]3C2=O)cc1	8%	i	-23%	i	-24%	6%
COC(=O)c1cn(C(=O)c2ccc(F)cc2)c2ccccc12	20%	i	-3%	i	2%	16%
O=C(Cn1cnc2onc(-c3ccc(F)cc3)c2c1=O)N1CCN(c2ccccc2F)CC1	nt	i	?	i	?	nt
CC(=O)NC(c1ccc(F)c(F)c1)c1nc(-c2ccccc2C)cs1 (stereo not given)	-3%	i	?	i	?	-5%
